HPGD block = HPGD (human) dehydrogenase inhibition. purified HPGD, NADH fluorescence kinetic, PGE2 substrate. Potency, µM, inactives show at the highest dose activity change, negative = inhibition, hits mostly inhibitors. 150,000 compounds, 4.3% hits. AID 894; also: potency is read from the fitted curve at half-maximal effect
Target sequence (P15428 whole entry, looked up): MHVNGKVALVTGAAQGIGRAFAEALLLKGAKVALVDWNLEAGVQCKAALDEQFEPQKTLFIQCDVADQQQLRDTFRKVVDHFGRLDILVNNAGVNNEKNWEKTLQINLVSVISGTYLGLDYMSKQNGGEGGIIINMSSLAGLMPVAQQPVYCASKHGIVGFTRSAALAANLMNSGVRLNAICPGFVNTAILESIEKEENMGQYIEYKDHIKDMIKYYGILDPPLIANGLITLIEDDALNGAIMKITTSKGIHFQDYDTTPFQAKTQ
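NADH formation kinetics: reaction with 30 uM PGE2 and 1 mM NAD+ (final), 20 nM enzyme, Tris-HCl pH 8 with Tween 20, after 15 min compound preincubation at room temperature. Fluorescence change, last versus first of five reads.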
ALDH1A1 block = inhibitors of human aldehyde dehydrogenase 1A1; AID 1030; Potency, µM (titrated, usually from 75.3 µM), without a hit: at the top dose activity, negative = inhibition, actives largely listed as inhibitors; 220,000 compounds, 7.3% hits; Purified ALDH1A1, NADH fluorescence, propionaldehyde substrate; P00352;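 also: potency is read from the fitted curve at half-maximal effect; plate controls were no enzyme wells and a reference inhibitor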
PNC assembly inh = perinucleolar compartment assembly inhibition; PC3M PTB-GFP, PNC prevalence imaging, 16 h; active compounds read low; activity change (PNC), negative = inhibition, % at 10 µM; 140,000 compounds, 3.1% hits; AID 2417;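 active = readout at or below -70, meaning at least 70% loss of cells showing the perinucleolar compartment, a nuclear body marking cancer cells; inconclusive = readout between -30 and a set limit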;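 also: plate controls were DMSO wells for no effect and camptothecin positive control wells for full effect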
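Compounds are pinned in duplicate onto adhered PC3M cells stably expressing GFP-tagged PTB and incubated 16 h at 37 C. Cells are then fixed, nuclei stained with Hoechst, and PNC-positive cells counted.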
Numbers without * were called inactive; [ ] = dose if it differs, or a comment. Shown are actives, neighbours in structure and some others; about 11% of the full set was active somewhere. Unless noted, calls follow the shape of the dose curve; as a rule, active = well fitted inhibition curve with a large enough effect (not every such curve was filed as active); inconclusive = small, poorly fitted or top-dose-only effect, or another doubt; inactive = no such curve, though single readings can be large or run the other way. Unless noted, % is scaled to controls: 0 for no effect and ±100 for the full control effect.

Results for COc1ccc(S(=O)(=O)N2CCN(CC(=O)Nc3ccc(C)c(F)c3)CC2)cc1 ?
HPGD block: -8.8%; ALDH1A1 block: 10µM*; PNC assembly inh: 9.1

Results for Oc1[nH]c2ccccc2c1N=Nc1ncnc2c1oc1ccccc12 ?
ALDH1A1 block: 11.5%

How did NC(=O)c1ccccc1N/C=C/C(=O)c1ccc(Cl)cc1Cl do in these assays?
HPGD block: 12.6µM*; ALDH1A1 block: inconclusive; PNC assembly inh: 14.7

What do the screens show for `NNC(=O)CCc1ccc2ccc3ccccc3c2c1`?
HPGD block: -11.3%; ALDH1A1 block: -10.6%[13.5 µM]

What do the screens show for `Cc1ccc(Cn2nnc3c(=O)n(Cc4ccccc4C)cnc32)cc1`?
HPGD block: -6.8%; ALDH1A1 block: -1.4%; PNC assembly inh: -16.5

How did CC1=NN(CCC#N)C(=O)/C1=C/c1ccc(N(C)C)cc1 do in these assays?
ALDH1A1 block: 7.94µM*

What do the screens show for `COc1ccc(NC(=S)N(CCc2nc3cc(C)c(C)cc3[nH]2)Cc2cccnc2)cc1`?
HPGD block: -13.8%; ALDH1A1 block: 12.6µM*; PNC assembly inh: 12.6

How did Cc1noc(C)c1C(=O)Nc1ccc(F)cc1 do in these assays?
ALDH1A1 block: 6.9%

Results for CCOC(=O)C1CCCN(S(=O)(=O)c2ccc(OC)cc2)C1 (centres undefined) ?
HPGD block: -5.3%; ALDH1A1 block: 3.16µM*; PNC assembly inh: 24.6

Results for COc1cccc(-c2cc(C(=O)N3CCc4ccccc4C3)no2)c1 ?
HPGD block: 20µM*; ALDH1A1 block: inconclusive; PNC assembly inh: inconclusive

How did Nc1nnc(CCc2ccccc2)s1 do in these assays?
HPGD block: -9.0%; ALDH1A1 block: 1.6%; PNC assembly inh: -4.1

How did CC1(C)Cc2c(sc3nc4n(c(=N)c23)CCC4)CO1 do in these assays?
HPGD block: -2.3%; ALDH1A1 block: 12.2%; PNC assembly inh: 13.7

What do the screens show for `CCC(C)NS(=O)(=O)c1ccc(OCC(=O)NCc2ccc3c(c2)OCO3)cc1` (centres undefined)?
HPGD block: -2.4%; ALDH1A1 block: 7.1%; PNC assembly inh: 10.6

How did CC(=O)c1cc(F)c(N2CCCCCC2)cc1C do in these assays?
HPGD block: -21.9%; ALDH1A1 block: 7.9%; PNC assembly inh: -21.2

What do the screens show for `O=C(Nc1cccc(NC(=O)C2CC3CCCC(C2)C3=O)n1)C1CC2CCCC(C1)C2=O` (centres undefined)?
HPGD block: 6.8%; ALDH1A1 block: -10.3%; PNC assembly inh: inconclusive

Results for Nc1nc(SCC(=O)NCc2ccc3c(c2)OCO3)n[nH]1 ?
ALDH1A1 block: 2.2%

Results for CCCNC(=O)c1cc2nc(-c3ccccc3)cc(C(F)(F)F)n2n1 ?
HPGD block: inconclusive; ALDH1A1 block: -0.4%; PNC assembly inh: -14.7

Results for Cc1ccc(CCNC(=O)CCc2nc3ccccc3[nH]2)cc1 ?
HPGD block: -8.8%; ALDH1A1 block: -1.7%; PNC assembly inh: inconclusive

What do the screens show for `O=C(NCc1cccnc1)C(=O)Nc1nc2ccccc2s1`?
ALDH1A1 block: 0.6%

What do the screens show for `COc1cc(/C=N/NC(=O)c2ccc(-c3ccccc3)cc2)cc(OC)c1OC`?
HPGD block: inconclusive; ALDH1A1 block: inconclusive; PNC assembly inh: 28.8

Results for O=C(c1ccc(C(F)(F)F)cc1)N1CCC(=O)N([C@H](COCc2ccc(Cl)cc2)Cc2ccccc2)CC1 ?
HPGD block: -19.5%; ALDH1A1 block: inconclusive

Results for Cc1ccc(NC(=O)CN(C)C(=O)c2cc3ccccc3o2)cc1 ?
ALDH1A1 block: 7.2%

What do the screens show for `O=C(NC1CCCCC1)C1CCN(C(=O)c2ccc(-c3ccccc3)cc2)CC1`?
ALDH1A1 block: 2.9%

What do the screens show for `N#Cc1ccccc1CN1C(=O)S/C(=C/c2cccn2-c2ccc(C(=O)O)cc2)C1=O`?
HPGD block: 28.2µM*; ALDH1A1 block: 0.501µM*; PNC assembly inh: inconclusive

What do the screens show for `O=C(OCn1nnc2ccccc2c1=O)C1CCCCC1`?
HPGD block: 11.2µM*; ALDH1A1 block: 15.8µM*; PNC assembly inh: inconclusive

What do the screens show for `CSc1cccc(-n2cc(-c3ccc4c(c3)OCO4)[nH]c2=O)c1`?
HPGD block: -22.8%; ALDH1A1 block: inconclusive; PNC assembly inh: 16.0

How did COC(=O)c1cn(NC(=O)c2ccc3c(c2)OCO3)c(=O)c2ccccc12 do in these assays?
HPGD block: -6.7%; ALDH1A1 block: -16.8%; PNC assembly inh: inconclusive

Results for CC(C)CCNC(=O)C(c1ccc(O)cc1)N(Cc1cccs1)C(=O)C1COc2ccccc2O1 (centres undefined) ?
HPGD block: -3.6%; ALDH1A1 block: -1.4%; PNC assembly inh: -10.5

How did CCCC1=NN(c2ccc([N+](=O)[O-])cc2)C(=O)/C1=C/N(C)C do in these assays?
HPGD block: -22.0%; ALDH1A1 block: inconclusive; PNC assembly inh: inconclusive

What do the screens show for `CCOC(=O)C1(CCOc2ccccc2)CCN(Cc2ccc(NC(C)=O)cc2)CC1`?
ALDH1A1 block: 9.2%

What do the screens show for `Cc1ccc(-c2ccc(C3C(C#N)=C(N)Oc4n[nH]c(C)c43)o2)cc1` (centres undefined)?
HPGD block: -26.9%; ALDH1A1 block: inconclusive; PNC assembly inh: inconclusive

How did O=C(c1ccc(C#CC2(O)CCCCC2)cc1)N1CCN(Cc2ccccc2)CC1 do in these assays?
HPGD block: -5.1%; ALDH1A1 block: -13.2%; PNC assembly inh: -27.9

What do the screens show for `COc1ccc(Cn2nnnc2C(c2ccc(F)cc2)N2CCN(C3CCCC3)CC2)cc1` (centres undefined)?
HPGD block: 6.0%; ALDH1A1 block: inconclusive; PNC assembly inh: -7.2

Results for CCOC(=O)c1nnn(CC(=O)Nc2ccccc2OC)c1C(=O)OCC ?
HPGD block: 6.7%; ALDH1A1 block: 11.6%; PNC assembly inh: -113.4*

How did COc1ccc(C/C(N)=N/n2cnnc2)cc1Cl do in these assays?
HPGD block: -13.3%; ALDH1A1 block: 2.9%; PNC assembly inh: 14.0

Results for CC(C)C(=O)Nc1ccc(C(=O)NNC(=O)CCc2ccccc2)cc1 ?
HPGD block: -12.3%; ALDH1A1 block: 2.0%; PNC assembly inh: -12.6

What do the screens show for `O=C(Nc1ccc(OC(F)F)c(Cl)c1)Nc1ccc2c(c1)OCO2`?
HPGD block: -6.8%; ALDH1A1 block: -0.4%; PNC assembly inh: -86.7*

What do the screens show for `COc1ccc(C(=O)Nc2ccc(S(=O)(=O)NC(C)(C)C)cc2)cc1[N+](=O)[O-]`?
ALDH1A1 block: 17.8µM*

How did O=c1[nH]c(CSc2nnnn2-c2ccccc2)nc2ccccc12 do in these assays?
ALDH1A1 block: 0.3%

What do the screens show for `COc1cccc(CNC(=O)c2ccc(S(=O)(=O)N3CCCC3)cc2)c1`?
HPGD block: -4.5%; ALDH1A1 block: 12.6µM*; PNC assembly inh: 39.7

How did CC(C)(C)C(=O)Nc1ccccc1C(=O)Nc1ccncc1 do in these assays?
HPGD block: -17.1%; ALDH1A1 block: 8.0%; PNC assembly inh: -100.0*

What do the screens show for `CCN(CC)C(=O)C1=C(C)Nc2ncnn2C1c1cccnc1` (centres undefined)?
ALDH1A1 block: 7.9%

How did O=C(Nc1nc2ccc(S(=O)(=O)N3CCCC3)cc2s1)C1CCCCC1 do in these assays?
HPGD block: 20µM*; ALDH1A1 block: 8.91µM*; PNC assembly inh: -107.6*

How did O=c1[nH][nH]c(=S)c(=O)[nH]1 do in these assays?
HPGD block: 3.98µM*; ALDH1A1 block: inconclusive

What do the screens show for `O=C(CSc1nnc(-c2ccc(O)cc2)n1Cc1ccco1)c1ccccc1`?
HPGD block: -25.4%; ALDH1A1 block: inconclusive; PNC assembly inh: 37.4
